# Assay results reported in PubChem BioAssay (NCATS).
# Where “and” joins values, the source holds several entries; their conditions need not be identical. Equal values may be shown once. Records with an inconclusive call do not appear. Some structures have more than one record in an assay (separate samples or runs), and their calls can disagree. Calls of active or inactive are those of the source. Calls follow the shape of the dose curve; as a rule, active = well fitted curve in the direction sought with a large enough effect; inconclusive = small, poorly fitted or top-dose-only effect, or another doubt; inactive = no such curve, though single readings can be large; an effect the other way counts as inactive or inconclusive.
# What was measured:
# [1] = system: Es-2; experiment: Primary qHTS to identify gynecologic anti-cancer compounds using libraries of approved drugs and bioactive compounds (AID 1345084); details: Gynecologic cancer cell panel viability, ATPlite luminescence, 48 h; series mostly up to 57.5 µM; also: nearly all actives have a fitted effect of over 55% in size
# How it was run: (§1)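 Cytotoxicity screen measuring ATP content by luciferase luminescence. Each compound is applied at five concentrations for 48 h at 37 C with 5% CO2.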
# [2] = system: Hek293T; experiment: as above; details: Gynecologic cancer cell panel viability, ATPlite luminescence, 48 h, control line for the selectivity index; series mostly up to 57.5 µM
# How it was run: as §1
# [3] = system: JEG-3; experiment: as above; details: Gynecologic cancer cell panel viability, ATPlite luminescence, 48 h; series mostly up to 57.5 µM
# How it was run: as §1
# [4] = system: SKOV3; experiment: as above; details: Gynecologic cancer cell panel viability, ATPlite luminescence, 48 h; series mostly up to 57.5 µM
# How it was run: as §1
# [5] = system: Tov-21-G; experiment: as above; details: Gynecologic cancer cell panel viability, ATPlite luminescence, 48 h; series mostly up to 57.5 µM
# How it was run: as §1
# [6] = system: Tov112D; experiment: as above; details: Gynecologic cancer cell panel viability, ATPlite luminescence, 48 h; series mostly up to 57.5 µM
# How it was run: as §1
# [7] = Drug repurposing screens with cells derived from glioblastoma tumor samples (AID 1345199); details: GBM patient neurospheres viability, ATP luminescence, 48 h; also: nearly all actives have a fitted effect of over 40% in size
# How it was run: (§2)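 Primary testing used CD133+ neurospheres from four GBM patients, seven concentrations, 48 h exposure and ATP-based viability; confirmation added three slower-growing patient lines.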
# [8] = system: astro; experiment: as above; details: viability, ATP luminescence, 48 h; series mostly up to 45.9 µM
# How it was run: as §2
# [9] = system: HeLa; experiment: Primary qHTS to identify gynecologic anti-cancer compounds using libraries of approved drugs and bioactive compounds (AID 1345084); details: Gynecologic cancer cell panel viability, ATPlite luminescence, 48 h; series mostly up to 57.5 µM; also: nearly all actives have a fitted effect of over 55% in size
# How it was run: as §1
# [10] = system: OV90; experiment: as above; details: Gynecologic cancer cell panel viability, ATPlite luminescence, 48 h; series mostly up to 57.5 µM
# How it was run: as §1
# [11] = system: PA-1; experiment: as above; details: Gynecologic cancer cell panel viability, ATPlite luminescence, 48 h; series mostly up to 57.5 µM
# How it was run: as §1
# [12] = at 45.9 µM (top of the series), tumour line B
# [13] = at 46.1 µM (top of the series), tumour line C
# [14] = at 45.9 µM (top of the series), tumour line D
# [15] = at 46 µM (top of the series), tumour line A
# % is scaled to controls: 0 for no effect and ±100 for the full control effect; potency is read from the fitted curve at half-maximal effect.
structure (smiles),measurement,setting,value
CCc1nn(CCCN2CCN(c3cccc(Cl)c3)CC2)c(=O)n1CCOc1ccccc1,Potency,[1],inactive
same,Potency,[2],inactive
same,Potency,[3],inactive
same,Potency,[4],inactive
same,Potency,[5],inactive
same,Potency,[6],inactive
same,"activity, negative = cell killing",[7]; [12],-29% (inactive)
same,"activity, negative = cell killing",[7]; [13],-17.6% (inactive)
same,Potency,[7]; tumour line A,7.94 µM (active) and 10 µM (active)
same,Potency,[7]; tumour line D,15.8 µM (active) and 11.2 µM (active)
same,Potency,[8],35.5 µM (active) and 25.1 µM (active)
CCOC(=O)[C@H](CCc1ccccc1)N[C@@H](C)C(=O)N1[C@H](C(=O)O)C[C@H]2CCCC[C@@H]21,"activity, negative = cell killing",[7]; [14],2.82% (inactive)
same,"activity, negative = cell killing",[7]; [15],-15.6% (inactive)
same,"activity, negative = cell killing",[7]; [13],1.22% (inactive) and -4.13% (inactive)
same,Potency,[8],inactive
CCCCCCCCCCCCCC[N+](C)(C)Cc1ccccc1,Potency,[9],25.1 µM (active)
same,Potency,[4],22.4 µM (active)
same,Potency,[5],20 µM (active)
same,Potency,[6],14.1 µM (active)
same,Potency,[8],12.6 µM (active)
O=c1[nH]c(=O)n([C@H]2C[C@H](O)[C@@H](CO)O2)cc1F,Potency,[9],5.01 µM (active)
same,Potency,[2],inactive
same,Potency,[10],7.94 µM (active)
same,Potency,[4],7.94 µM (active)
same,Potency,[6],1 µM (active)
same,"activity, negative = cell killing",[7]; [13],-17.1% (inactive)
same,Potency,[7]; tumour line A,891 nM (active)
O=C1C(O)=C(O)C(=O)C(O)=C1O,Potency,[1],inactive
same,Potency,[2],inactive
same,Potency,[3],inactive
same,Potency,[10],inactive
same,Potency,[4],inactive
same,Potency,[5],inactive
same,"activity, negative = cell killing",[7]; [12],-1.83% (inactive)
same,"activity, negative = cell killing",[7]; [14],-8.56% (inactive)
same,"activity, negative = cell killing",[7]; [15],-7.89% (inactive)
same,"activity, negative = cell killing",[7]; [13],12.8% (inactive)
same,Potency,[8],inactive
CN=C(N)NCCC[C@H](N)C(=O)O,"activity, negative = cell killing",[7]; [12],-4.01% (inactive) and -7.28% (inactive) and -14.2% (inactive)
same,"activity, negative = cell killing",[7]; [14],-19.7% (inactive) and 0.377% (inactive) and -12.4% (inactive)
same,"activity, negative = cell killing",[7]; [15],-28.1% (inactive)
same,"activity, negative = cell killing",[7]; [13],8.15% (inactive) and -7.9% (inactive) and -1.89% (inactive)
same,Potency,[8],inactive
O[C@@H](c1cc(C(F)(F)F)nc2c(C(F)(F)F)cccc12)[C@H]1CCCCN1,Potency,[4],25.1 µM (active)
same,Potency,[8],22.4 µM (active)
CCN(CC)CCNc1ccc(CO)c2sc3ccccc3c(=O)c12,Potency,[9],inactive
same,Potency,[2],35.5 µM (active)
same,Potency,[10],35.5 µM (active)
same,Potency,[11],28.2 µM (active)
CC(C)n1c(/C=C/[C@@H](O)C[C@@H](O)CC(=O)O)c(-c2ccc(F)cc2)c2ccccc21,Potency,[1],inactive
same,Potency,[2],inactive
same,Potency,[10],8.91 µM (active)
same,Potency,[4],inactive
same,Potency,[5],inactive
same,"activity, negative = cell killing",[7]; [12],-35.6% (inactive)
same,"activity, negative = cell killing",[7]; [14],-90.6% (inactive)
same,"activity, negative = cell killing",[7]; [13],-19.1% (inactive)
same,Potency,[7]; tumour line A,11200 nM (active)
CNCCCCOc1ccccc1Cc1ccccc1,Potency,[9],inactive
same,Potency,[3],inactive
same,Potency,[11],inactive
same,Potency,[5],inactive
same,Potency,[6],inactive
CCN(CC)CCOc1ccc2c(c1)C(=O)c1cc(OCCN(CC)CC)ccc1-2,Potency,[9],inactive
same,Potency,[10],12.6 µM (active)
same,Potency,[5],22.4 µM (active)
same,Potency,[8],inactive
CCCCCCCCNC(C)C(O)c1ccc(SC(C)C)cc1 (configuration not stated),Potency,[9],inactive
same,Potency,[6],inactive
same,Potency,[8],22.4 µM (active)
CN1CCC[C@@H]1CCO[C@](C)(c1ccccc1)c1ccc(Cl)cc1,Potency,[9],inactive
same,Potency,[3],20 µM (active)
same,Potency,[10],11.2 µM (active)
same,Potency,[4],22.4 µM (active)
CN1CCN(CCC(=O)N2c3ccccc3Sc3ccc(C(F)(F)F)cc32)CC1,Potency,[9],inactive
same,Potency,[10],15.8 µM (active)
same,Potency,[8],inactive
